61 sequences from the supplement of paper PMC10338343 can be followed below.

± gives the standard deviation. Whole data set: some 8,200 sequences, median “pre-steady-state target cleavage rate” near 0.024, cut for the highest 2% near 1.3. What follows is part of a selection rich in the highest values, with near analogues and random picks from the rest.

The test system of this assay is MIWI (PIWIL1) piRISC loaded with L1MC piRNA (30 nt). Nature of the assay: pre-steady-state target cleavage rate (min^-1); MIWI and MILI are mouse PIWI proteins and EfPiwi is from a freshwater sponge; tags in brackets are library labels; higher = faster piRNA-guided slicing of the target. The following applies: guide: L1MC piRNA 5'p-UAACUAAAUACUAUGCAAGCUGUAGGUCCU
The procedure, abridged:
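At 33 °C in HEPES–potassium acetate buffer, a transcribed, DNA-blocked target RNA library […] was exposed for 0–8 or 0–960 min to 1 nM active affinity-purified piRISC carrying a single synthetic guide, with or without 500 nM GTSF1 partner protein. Uncleaved targets were sequenced and normalised to depth and to weakly complementary targets. With three trials pooled and k3 capped at 0.0001 min^-1, a burst-and-steady-state fit produced the pre-steady-state cleavage rate.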

The mark [1] stands for this setting: auxiliary factor: 500 nM mouse GTSF1.
Setting [2] is: auxiliary factor: none (no GTSF1).
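Note: 1 nM active piRISC with 0.1 nM target library at 33 °C single turnover.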

In the case of UGGACCUACAGCUUUCAUAGUAUUUAGUUA, the “pre-steady-state target cleavage rate” value runs as follows: under setting [1], 0.593 ± 0.032; under setting [2], 0.0286 ± 0.0052. Consider UGGACCUUCAGGUUGCAUAGUAUUUAGUUA, for which the “pre-steady-state target cleavage rate” value is, setting by setting: under setting [1], 1.14 ± 0.099; under setting [2], 0.0476 ± 0.01. Taken in the same sequence, the figures for UGGACGAUCAGCUUGCAUAGUAUUUAGUAA were 0.953 ± 0.064 and 0.0656 ± 0.013.

In the case of AGGACCUACAGCUUCAUAGUAUUUAGUUA, the “pre-steady-state target cleavage rate” value reads like this: under setting [1], 1.11 ± 0.053; under setting [2], 0.0309 ± 0.0073. Consider UGGAGCUACAGCUUGCAUAGUAUUUAGUAA, for which the “pre-steady-state target cleavage rate” value under setting [1] came out at 0.953 ± 0.06 and the “pre-steady-state target cleavage rate” value under setting [2] was found to be 0.0465 ± 0.0085. Regarding UGGUACCUACAGCUUGCAUAGUAUUUAGUUA, the “pre-steady-state target cleavage rate” value stood at 0.945 ± 0.17 under setting [1] and 0.117 ± 0.034 under setting [2].

As to UCGACCUACAGCUUGCAUAGUAUUAUAGUUA, the “pre-steady-state target cleavage rate” value by setting is: under setting [1], 1.32 ± 0.076; under setting [2], 0.0387 ± 0.007. Regarding UCCUGGAUCAGCUUGCAUACUUUUUAGUUA, the “pre-steady-state target cleavage rate” value runs as follows: under setting [1], 0.014 ± 0.0033; under setting [2], 0.00335 ± 0.0016. For UCGAGCUACAGCUUGCAUAGUAUUUAGUAA, the “pre-steady-state target cleavage rate” value reads like this: under setting [1], 1.08 ± 0.082; under setting [2], 0.0348 ± 0.0066. On to UCCUGGAUGUGCUUGCAUUGUUUUUAGUUA, for which, under setting [1], the “pre-steady-state target cleavage rate” value amounted to 0.0048 ± 0.0031. With AGGACCAACAGCUUGCAUAGUAUUUAGUUA, the “pre-steady-state target cleavage rate” value came out at 1.4 ± 0.05 under setting [1] and 0.122 ± 0.021 under setting [2]. With UCCUGCUACACGAUGCAUAGUAUUUAGUAA, the “pre-steady-state target cleavage rate” value under setting [1] is 0.396 ± 0.032. As to AGGCACCUACAGCUUGCAUAGUAUUUAGUUA, the “pre-steady-state target cleavage rate” value by setting is: under setting [1], 2.18 ± 0.8; under setting [2], 2.2 ± 1.8. In the case of UCCUGCAUCAGCUUGCAUAGUAUUUAGUUA, the “pre-steady-state target cleavage rate” value under setting [1] is 1.2 ± 0.066 and the “pre-steady-state target cleavage rate” value under setting [2] is 0.0666 ± 0.014.

In the case of UCCACCUACAGCUUGCAUAGUAUCUUAGUUA, the “pre-steady-state target cleavage rate” value was 0.709 ± 0.057 under setting [1] and 0.0225 ± 0.005 under setting [2].

With UCCUGCUACGCUUGCAUAGUAUUUAGUUA, the “pre-steady-state target cleavage rate” value came out at 1.12 ± 0.08 under setting [1] and 0.0532 ± 0.011 under setting [2]. On to UCCUGGAUGUCCUUGCAUAGUAUAAUGUUA, for which, under setting [1], the “pre-steady-state target cleavage rate” value was 0.0139 ± 0.0063. In the case of AGGACCUACAGCUUGCUAGUAUUUAGUUA, the “pre-steady-state target cleavage rate” value reads like this: under setting [1], 0.179 ± 0.041; under setting [2], 0.00501 ± 0.0024. Regarding UGGACCUACAGCUUGCUUACUAUUUAGUUA, the “pre-steady-state target cleavage rate” value reads like this: under setting [1], 0.493 ± 0.031; under setting [2], 0.0127 ± 0.0038. For the sequence “UCCUGGUACAGCUUGCAUAGUAUUUAGUUA [g2:g24:cont:t1A]”, the “pre-steady-state target cleavage rate” value turned out to be 0.82 ± 0.041 under setting [1] and 0.0692 ± 0.013 under setting [2]. For UCCACCUAGAGCUUGCAUAGUUUUUAGUUA, in that order: 0.22 ± 0.03 and 0.0119 ± 0.0015. UCCACGUUCAGCUUGCAUAGUAUUUAGUUA: the “pre-steady-state target cleavage rate” value turned out to be 1.42 ± 0.057 under setting [1] and 0.0658 ± 0.011 under setting [2]. On to UCCUGGAUGAGCUUGCAUAGUAUUUAUUUA, for which the “pre-steady-state target cleavage rate” value under setting [1] is 0.267 ± 0.055 and the “pre-steady-state target cleavage rate” value under setting [2] worked out at 0.025 ± 0.0077. As to UGCACCUAGAGCUUGCAUAGUAUUUAGUUA, the “pre-steady-state target cleavage rate” value under setting [1] turned out to be 1.2 ± 0.25 and the “pre-steady-state target cleavage rate” value under setting [2] is 0.0155 ± 0.0045. For UCCUGGAACAGCUUGGAUAGUAAUUAGUUA, in that order: 0.565 ± 0.055 and 0.0197 ± 0.0059. Taken in the same sequence, the figures for UCCUGCAACAGCUUGCAUAGUAUUUAGUAA were 1.22 ± 0.083 and 0.0736 ± 0.021.

Regarding UCGACCUACAGCUUGCAUUGUAUUUACUUA, the “pre-steady-state target cleavage rate” value worked out at 0.49 ± 0.028 under setting [1] and 0.0226 ± 0.0052 under setting [2]. UCCUGGAUCAGCUUGCAUCGUAUUUAGUUA: the “pre-steady-state target cleavage rate” value was 0.327 ± 0.02 under setting [1] and 0.032 ± 0.0077 under setting [2].

For UGGACCUACUAGCUUGCAUAGUAUUUAGUUA, the “pre-steady-state target cleavage rate” value reads like this: under setting [1], 0.63 ± 0.036; under setting [2], 0.0509 ± 0.01. On to AGGACCUACAGCUUGCAUAGAUAUUUAGUUA, for which the “pre-steady-state target cleavage rate” value under setting [1] turned out to be 0.143 ± 0.048.

As to UGGAGGUACAGCUUGCAUAGUAUUUAGUAA, the “pre-steady-state target cleavage rate” value runs as follows: under setting [1], 0.794 ± 0.065; under setting [2], 0.0463 ± 0.0071.

Regarding UGGUCCUACAGCAUGCAUAGUAUUUAGUUA, the “pre-steady-state target cleavage rate” value runs as follows: under setting [1], 1.19 ± 0.061; under setting [2], 0.0657 ± 0.014.

With UCCUCGAACAGCUUGCAUAGUAUUUAGAAA, the “pre-steady-state target cleavage rate” value by setting is: under setting [1], 0.474 ± 0.043; under setting [2], 0.00694 ± 0.0025. Consider AGGUACCUACAGCUUGCAUAGUAUUUAGUUA, for which the “pre-steady-state target cleavage rate” value reads like this: under setting [1], 1.35 ± 0.21; under setting [2], 0.481 ± 0.15. Taken in the same sequence, the figures for AGACCUACAGCUUGCAUAGUAUUUAGUUA were 1.46 ± 0.052 and 0.0902 ± 0.017. With UCCUGGAACAGCUUGCAUAGUUAUUAGUUA, the “pre-steady-state target cleavage rate” value was determined as 0.113 ± 0.015 under setting [1] and 0.015 ± 0.0044 under setting [2]. For UGGACCUACACCUUGCAUAGUAUUUAGUUA, in that order: 1.23 ± 0.045 and 0.0585 ± 0.0088. For UCGUCCUACAGCUUGCAUAGUAUUUAGAAA, the “pre-steady-state target cleavage rate” value by setting is: under setting [1], 0.469 ± 0.042; under setting [2], 0.00751 ± 0.0029. Take UCCUGCUCAGCUUGCAUAGUAUUUAGUUA: the “pre-steady-state target cleavage rate” value by setting is: under setting [1], 1.09 ± 0.043; under setting [2], 0.0636 ± 0.013. For UCCUGGUACAGCUUGCAAAGUAUUUAGUUA, the “pre-steady-state target cleavage rate” value is, setting by setting: under setting [1], 0.711 ± 0.046; under setting [2], 0.0405 ± 0.0074.

Turning to UGGACGUACAGCUUGCAUAGUAUUAAGUUA, the “pre-steady-state target cleavage rate” value runs as follows: under setting [1], 0.721 ± 0.069; under setting [2], 0.0383 ± 0.0073. For UCGACCUACAUGCUUGCAUAGUAUUUAGUUA, the “pre-steady-state target cleavage rate” value under setting [1] was 0.913 ± 0.037 and the “pre-steady-state target cleavage rate” value under setting [2] was 0.0554 ± 0.012. AGGAACUACAGCUUGCAUAGUAUUUAGUUA: the “pre-steady-state target cleavage rate” value turned out to be 1.3 ± 0.041 under setting [1] and 0.0918 ± 0.016 under setting [2].

Take UCGACCUACAGCUUGCAUAGUAUUUAGUAA: the “pre-steady-state target cleavage rate” value runs as follows: under setting [1], 1.15 ± 0.061; under setting [2], 0.0683 ± 0.014. Take UCCACCUACAGCUUGCAUAGUAAAUAGUUA: the “pre-steady-state target cleavage rate” value came to 0.426 ± 0.039 under setting [1] and 0.00722 ± 0.0018 under setting [2].

Turning to UCCUGGAUGUCCUUGGAUAGUAUUUUGUUA, under setting [1], the “pre-steady-state target cleavage rate” value was determined as 0.0668 ± 0.017. UGGACCUCCAGCUUGCAUAGUAUUUAGUUA: the “pre-steady-state target cleavage rate” value under setting [1] turned out to be 1.39 ± 0.054 and the “pre-steady-state target cleavage rate” value under setting [2] was 0.08 ± 0.014. Take UCCUGCCUACAGCUUGCAUAGUAUUUAGUUA: the “pre-steady-state target cleavage rate” value is, setting by setting: under setting [1], 1.33 ± 0.091; under setting [2], 0.0623 ± 0.014. For UGGACCAACAGCUUGCAUAGUAUUUACUUA, in that order: 0.299 ± 0.018 and 0.0367 ± 0.0063.

On to AGGACCCUACAGCUUGCAUAGUAUUUAGUUA, for which the “pre-steady-state target cleavage rate” value was determined as 1.24 ± 0.083 under setting [1] and 0.0716 ± 0.012 under setting [2]. Turning to UCCUGGAACAGCAUGCAUAGUAUUUAGUAA, the “pre-steady-state target cleavage rate” value stood at 0.695 ± 0.061 under setting [1] and 0.0107 ± 0.0026 under setting [2].

Turning to UGCACCAACAGCUUGCAUAGUAUUUAGUUA, the “pre-steady-state target cleavage rate” value amounted to 1.23 ± 0.056 under setting [1] and 0.0613 ± 0.0098 under setting [2]. For UCCUGGAUCAGCAUGCAUAGUAUUUAGAUA, in that order: 0.375 ± 0.034 and 0.00494 ± 0.0022.

Regarding UCCUCCACAGCUUGCAUAGUAUUUAGUUA, the “pre-steady-state target cleavage rate” value turned out to be 0.736 ± 0.027 under setting [1] and 0.0534 ± 0.011 under setting [2]. For UCGACCUACAGCUUGCAUAGUAAUUAGUUA, in that order: 1.08 ± 0.049 and 0.0469 ± 0.012. As for UCCUGCCACAGCUUGCAUAGUAUUUAGUUA, the “pre-steady-state target cleavage rate” value by setting is: under setting [1], 1.2 ± 0.051; under setting [2], 0.0769 ± 0.013.

For UCGACCUACAGCUUGCAUAGUAUUUAGUUUA, the “pre-steady-state target cleavage rate” value is, setting by setting: under setting [1], 1.27 ± 0.058; under setting [2], 0.0631 ± 0.0099.

Regarding AGGACCUACAGCUUGGAUAGUAUUUAGAUA, the “pre-steady-state target cleavage rate” value by setting is: under setting [1], 0.527 ± 0.057; under setting [2], 0.0218 ± 0.0053. Take UCGAGCCUACAGCUUGCAUAGUAUUUAGUUA: the “pre-steady-state target cleavage rate” value is, setting by setting: under setting [1], 1.46 ± 0.074; under setting [2], 0.0844 ± 0.016. Taken in the same sequence, the figures for ACGACCUACAGCUUGCAAAGUAUUUAGUUA were 1.56 ± 0.057 and 0.0528 ± 0.011. Consider AGGACCUACAGCUUAGCAUAGUAUUUAGUUA, for which the “pre-steady-state target cleavage rate” value was found to be 1.37 ± 0.052 under setting [1] and 0.0387 ± 0.011 under setting [2].
